# Data: PubChem BioAssay AID488890 (Southern Research Specialized Biocontainment Screening …, 2010)
# Among all 320,000 compounds or so, about 1,300 (0.41%) were called active. Not shown: some 3% with an inconclusive outcome. How the calls were made is not given here. A selection follows. Potency and affinity values are given separately.
# Experiment: growth inhibition of non-replicating M. tuberculosis (AID 488890);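 further: plate controls were DMSO cells for no effect and high antibiotic wells for full effect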
# Conditions: Mycobacterium tuberculosis non-replicating, at 25 µM, stronger effect = higher value
row,SMILES,inhibition
1,CC(Oc1ccccc1)C(=O)OCC(=O)Nc1ccc2c(c1)OCO2 (stereo unspecified),23.9%
2,CCOC(=O)c1sc2nc(C)nc(N3CCN(S(=O)(=O)c4ccccc4)CC3)c2c1C,34.9%
3,CCOC(=O)c1c(-c2ccccc2Cl)cn2ccccc12,3.48%
4,CCCCn1c(=O)[nH]c(=O)c2c1nc(-c1ccc(C(F)(F)F)cc1)n2C,2.06%
5,C=CCn1c(CCC)nc2ccccc21,59.2%
6,Cc1ccc(CNC(=O)COC(=O)CSc2ccc(Br)cc2C)cc1,71.4%
7,CN(CC(=O)Nc1cccc(F)c1)C(=O)c1ccccc1OCC(=O)Nc1cccc(C(F)(F)F)c1,1.32%
8,CCc1cc2cc(C)ccc2nc1SCC(=O)NNC(=O)c1ccco1,-31.6%
9,O=C(O)c1cccc(S(=O)(=O)N2CCC(n3nnc4cc(C(F)(F)F)ccc43)CC2)c1,3.59%
10,CC(=O)c1cccc(NC(=O)N(c2ccccc2)c2ccccc2)c1,4.45%
11,Cc1ccc(S(=O)(=O)NCCc2nnc3ccc(SCC(=O)Nc4nc(C)cs4)nn23)cc1,-6.91%
12,CC1=CC(C)(C)Nc2ccc(OC(=O)CN3C(=O)c4cccc5cccc(c45)C3=O)cc21,78.9%
13,CC1=CC(C)(C)Nc2ccc(OC(=O)CCN3C(=O)c4ccccc4C3=O)cc21,19%
14,COc1ccc([C@H]2CC(=O)C=C(c3cccc(OC(F)(F)F)c3)C2)cc1,24.7%
15,NC(=O)Nc1cc(Cl)ccc1Cl,-13.6%
16,NC(=O)N/N=C1\CCS(=O)(=O)c2ccc(F)cc21,1.74%
17,S=C(NC1CCCCCC1)NC1CCCC1,71.8%
18,O=c1[nH]c(-c2ccncc2)nc2ccccc12,26.6%
19,c1ccc(-c2nc3ccccc3[nH]2)nc1,20.2%
20,O=C(COc1ccc(/C=N/NC(=O)C(=O)N2CCCCCC2)cc1)Nc1ccccc1Cl,74.1%
21,Cc1ccc(C)c(S(=O)(=O)NCC(c2ccco2)N2CCc3ccccc3C2)c1 (stereo unspecified),10.8%
22,COc1ccc(C(=O)NC(C)c2ccc(-n3ccnc3)cc2)cc1[N+](=O)[O-] (stereo unspecified),6.19%
23,CC(NC(=O)c1ccc(N(C)C)c([N+](=O)[O-])c1)c1ccc(-n2ccnc2)cc1 (stereo unspecified),8.22%
24,O=C(Nc1ccccc1C(F)(F)F)c1ccsc1,-9.54%

row,SMILES,inhibition
1,CN(Cc1cnn(C)c1)Cc1nc(COc2ccccc2)no1,12.5%
2,COc1ccc(OC)c(NC(=O)CSC2=NN3CCCC(=O)N=C3S2)c1,-10.2%
3,O=C(CNCc1ccco1)Nc1ccccc1-n1cccc1,5.71%
4,O=C(NCC(c1ccco1)N1CCN(c2ccccc2)CC1)C(=O)NC1CCCCC1 (stereo unspecified),-8.96%
5,Cc1cc2c(cc1C)N(C(=O)CSC1=NCCS1)C(C)(C)c1ssc(=S)c1-2,27.9%
6,Cn1c(O)c(N=NC(=O)c2cc(-c3cccs3)nc3ccccc23)c2ccccc21,-7.82%
7,O=C(COc1cc(O)c2c(=O)cc(-c3ccccc3)oc2c1)c1ccccc1,-7.87%
8,Cc1ccc(OCC(=O)OCC(=O)c2ccccc2)cc1C,20.6%
9,CCOC(=O)c1cc(=O)c2ccc(OCC(=O)Nc3ccccc3)cc2o1,0.19%
10,O=C(COc1ccc2oc(-c3ccccc3)cc(=O)c2c1)Nc1ccccc1,52.2%
11,CC(C)(C)OC(=O)COc1cc(O)c2c(=O)cc(-c3ccccc3)oc2c1,53.9%
12,COc1ccc(C(=O)c2ccccc2)c(O)c1,26.2%
13,NC(=O)c1ccc(NC(=O)CN2CCOCC2)cc1,-9.52%
14,Oc1ccc(/C=N/NP(=S)(c2ccccc2)c2ccccc2)c(O)c1O,-2.4%
15,COc1ccc(OC)c(/C=C/C(=O)OCC(=O)NCc2cccs2)c1,22.8%
16,N#Cc1cnn2c(N)c(-c3ccc(Cl)cc3)cnc12,-16.2%
17,CCn1c(CC(=O)Nc2ccc(C)cc2)nnc1SCC(=O)N1CCN(c2ccccc2)CC1,21%
18,COC(=O)c1cc(/C=C/c2ccccc2)[nH]n1,15.2%
19,Cc1cc(NC(=O)/C=C/c2ccccc2)no1,17.2%
20,Cc1cccc(C)c1NC(=S)NCCCN1CCCC1=O,-28.2%
21,CCOc1ccc(N(CC(=O)Nc2ccc(OC)cc2OC)S(=O)(=O)c2c(C)[nH]c(=O)[nH]c2=O)cc1,25.1%
22,O=c1oc(-c2cccs2)nc2ccccc12,48.8%
23,O=c1c2cnn(-c3ccccc3)c2nc(-c2cccs2)n1-c1ccc(Br)cc1,8.85%
24,N#Cc1c(NCCCO)nc(NCc2ccccc2)c2c1CCN(Cc1ccccc1)C2,26.6%

row,SMILES,inhibition
1,O=C(NNC(=O)C12CC3CC(CC(C3)C1)C2)c1ccncc1,4.55%
2,O=C(OCC(=O)C12CC3CC(CC(C3)C1)C2)c1cnccn1,17.7%
3,O=C(COC(=O)c1ccccn1)NC12CC3CC(CC(C3)C1)C2,30.9%
4,C/C(=N\NC(=O)c1ccccn1)C12CC3CC(CC(C3)C1)C2,54.4%
5,CC(C)N1CCN(Cc2nc3ccccc3s2)CC1CCO (stereo unspecified),8.77%
6,Cc1cc(C)c2cc(C(=O)Nc3ccc4c(c3)OCO4)[nH]c2c1,-16.4%
7,CCOC(=O)c1c(NC(=O)C(C)N2CCN(S(=O)(=O)c3cccs3)CC2)sc2c1CCC(C)C2 (stereo unspecified),-4.48%
8,COc1ccc(/C=C/C(=O)Oc2ccc(C)cc2)cc1,65.3%
9,Cc1ccc(-c2cc(-c3ccc(C)cc3)[n+](C)o2)cc1,24.7%
10,CC1Cc2ccccc2N1C(=O)CCS(=O)(=O)c1cccs1 (stereo unspecified),15.3%
11,COc1ccc(CCNC(=O)Cc2ccc(OC)c(OC)c2)cc1OC,13.8%
12,COc1ccc(C(C)=O)cc1COC(=O)c1cc(C)nc2ccccc12,7.17%
13,O=C(Cc1ccccc1[N+](=O)[O-])OCc1cccc([N+](=O)[O-])c1,34.7%
14,O=C(OCc1cccc([N+](=O)[O-])c1)c1cnccn1,17.7%
15,Nc1ccccc1C(=O)OCc1ccc([N+](=O)[O-])cc1,3.01%
16,COc1ccc(C(C)=O)cc1COC(=O)c1cc2ccccc2cc1O,2.94%
17,O=C(OCc1cc([N+](=O)[O-])cc2c1OCOC2)c1ccc2ccccc2n1,74.8%
18,c1ccc(OCCn2cnc3ccccc32)cc1,1.01%
19,CSc1ccccc1OCc1cc(C(=O)N(Cc2nccn2C)C(C)C)no1,-13.1%
20,Cc1ccnc(Nc2nc(-c3sc(C)nc3C)cs2)c1,36.1%
21,O=C(NCc1cccnc1)c1cccc(F)c1,-1.31%
22,CCn1cc(C(=O)OCC(=O)NCc2ccc3c(c2)OCO3)c(=O)c2ccc(C)nc21,40.4%
23,CCC(C(=O)Nc1ccc2c(c1)OCCO2)n1nnc2ccccc2c1=O (stereo unspecified),6.85%
